Laboratory results taken from the supplement of paper PMC9117331.

Assays:
Conditions in all cases: 0.5 µM; time after treatment 48 h; PC9 signalome
PC9 [1] = experiment: AKT reporter activity score (signed KS statistic vs DMSO) (signed KS statistic (-1 to 1)); higher = stronger activation of the pathway reporter relative to DMSO
PC9 [2] = experiment: RAR reporter activity score (signed KS statistic vs DMSO) (signed KS statistic (-1 to 1)); higher = stronger activation of the pathway reporter relative to DMSO
PC9 [3] = experiment: PKC reporter activity score (signed KS statistic vs DMSO) (signed KS statistic (-1 to 1)); higher = stronger activation of the pathway reporter relative to DMSO
PC9 [4] = experiment: PKA reporter activity score (signed KS statistic vs DMSO) (signed KS statistic (-1 to 1)); higher = stronger activation of the pathway reporter relative to DMSO
PC9 [5] = experiment: p38 reporter activity score (signed KS statistic vs DMSO) (signed KS statistic (-1 to 1)); higher = stronger activation of the pathway reporter relative to DMSO
PC9 [6] = experiment: HIF reporter activity score (signed KS statistic vs DMSO) (signed KS statistic (-1 to 1)); higher = stronger activation of the pathway reporter relative to DMSO
PC9 [7] = experiment: ERK reporter activity score (signed KS statistic vs DMSO) (signed KS statistic (-1 to 1)); higher = stronger activation of the pathway reporter relative to DMSO
PC9 [8] = experiment: JNK reporter activity score (signed KS statistic vs DMSO) (signed KS statistic (-1 to 1)); higher = stronger activation of the pathway reporter relative to DMSO
PC9 [9] = experiment: WNT reporter activity score (signed KS statistic vs DMSO) (signed KS statistic (-1 to 1)); higher = stronger activation of the pathway reporter relative to DMSO
PC9 [10] = experiment: NFkB reporter activity score (signed KS statistic vs DMSO) (signed KS statistic (-1 to 1)); higher = stronger activation of the pathway reporter relative to DMSO
PC9 [11] = experiment: YAP/TAZ reporter activity score (signed KS statistic vs DMSO) (signed KS statistic (-1 to 1)); higher = stronger activation of the pathway reporter relative to DMSO

With `CC[C@@H]1/C=C/C=C/C[C@H](C)[C@H](O)[C@](C)(O)C(=O)[C@H](C)[C@@H](O)[C@H](C)C(=O)[C@H](C)[C@@H](O)[C@H](C)/C=C/C(=O)O[C@H]2[C@@H](C)[C@@H](CC1)O[C@@]1(CC[C@@H](C)[C@@H](C[C@H](C)O)O1)[C@@H]2C` [Oligomycin A] the “AKT reporter activity score” value (PC9 [1]) was -0.252, the “RAR reporter activity score” value (PC9 [2]) was 0.0549 and the “PKC reporter activity score” value (PC9 [3]) was 0.0686. For the same compound, the “PKA reporter activity score” value (PC9 [4]) was -0.0505, the “p38 reporter activity score” value (PC9 [5]) was -0.305 and the “HIF reporter activity score” value (PC9 [6]) was 0.335. For the same compound, the “ERK reporter activity score” value (PC9 [7]) was 0.114, the “JNK reporter activity score” value (PC9 [8]) was 0.0667 and the “WNT reporter activity score” value (PC9 [9]) was 0.138. For the same compound, the “NFkB reporter activity score” value (PC9 [10]) was 0.0911 and the “YAP/TAZ reporter activity score” value (PC9 [11]) was 0.161.
